# Records with an inconclusive call do not appear. The source made the active and inactive calls. The call rests on the fitted dose curve; in most records, active means well fitted cell-killing curve with a large enough effect in the repeat runs; inconclusive means weak or mixed curves, or effect the other way; inactive means no such curve, though single readings can be large or run the other way.
# Test: qHTS assay to identify small molecule agonists of the vitamin D receptor (VDR) signaling pathway - cell viability counter screen (AID 743224); further: nearly all actives have a fitted effect of over 50% in size
# Details: VDR-bla HEK293T viability, CellTiter-Glo luminescence, 16 h; series mostly up to 62.6 µM
# Text: U.S. Tox21 Program National Center for Advancing Translational Sciences [NCATS] NIH Chemical Genomics Center [NCGC] U.S. Environmental Protection Agency [EPA] National Institutes of Environmental Health Sciences [NIEHS] National Toxicology Program [NTP] U.S. Food and Drug Administration [FDA] Tox21 Assay Overview: The vitamin D receptor (VDR), a member of nuclear hormone receptor superfamily, plays a critical role in calcium homeostasis and bone metabolism. It is also involved in cell differentiation and growth, and thrombogenicity. […] The cytotoxicity of the Tox21 compound library against the VDR-bla cell line was tested in parallel by measuring the cell viability using CellTiter-Glo assay (Promega, Madison, WI) in the same wells.
# Tox21 Assay Protocol Summary: VDR-bla cells were dispensed at 2,000 cells/6 uL/well into black wall/clear-bottom 1536-well plates using a Multidrop Combi (Thermo Fisher Scientific, Waltham, MA) dispenser. After the assay plates were incubated at a 37C and 5% CO2 for 4 h, 23 nL of compounds dissolved in DMSO, positive controls or DMSO only was transferred to the assay plate by a Pintool station (Kalypsys, San Diego, CA). The plates were incubated at 37C and 5% CO2 for 16 h. After 1 uL of LiveBLAzerTM B/G FRET substrate was added using a Bioraptr Flying Reagent Dispenser (FRD) workstation (Beckman Coulter, Indianapolis, IN, USA), the plates were incubated at room temperature for 2 h, and fluorescence intensity was measured by an Envision plate reader (PerkinElmer, Shelton, CT). For cell viability readout that measures cytotoxicity, 3 ul/well of CellTiter-Glo reagent was added into the assay plates using a FRD. After 30 min incubation at room temperature, the luminescence intensity in the plates was measured using a ViewLux (PerkinElmer) plate reader.
row,SMILES,outcome
1,O=C(O)CCCCCCCC(=O)O,inactive
2,CCCCC1C(=O)N(c2ccccc2)N(c2ccccc2)C1=O,inactive
3,Cc1cn([C@H]2C[C@H](N=[N+]=[N-])[C@@H](CO)O2)c(=O)[nH]c1=O,inactive
4,NNC(=O)c1ccncc1,inactive
5,CC(=O)OCC(COC(C)=O)OC(C)=O,inactive
6,Cc1cc(=O)[nH]c(=S)[nH]1,inactive
7,CCC1(c2ccccc2)C(=O)NCNC1=O,inactive
8,CC(C)(Oc1ccc(C2CC2(Cl)Cl)cc1)C(=O)O (stereo not given),inactive
9,CCCCOC(=O)CC(CC(=O)OCCCC)(OC(C)=O)C(=O)OCCCC,inactive
10,O=c1ccc2ccccc2o1,inactive
11,NC(N)=NC(=O)c1nc(Cl)c(N)nc1N,inactive
12,Nc1ccc(S(=O)(=O)Nc2nccs2)cc1,inactive
13,O=C(O)c1[nH]n(-c2ccc(S(=O)(=O)O)cc2)c(=O)c1N=Nc1ccc(S(=O)(=O)O)cc1,inactive
14,Cn1c(=O)c2[nH]cnc2n(C)c1=O,inactive
15,NC(=O)c1ccccc1O,inactive
16,CCOc1ccc(NC(=O)CC(C)O)cc1 (stereo not given),inactive
17,CCCNC(=O)NS(=O)(=O)c1ccc(Cl)cc1,inactive
18,O=C(c1ccccc1)c1ccccc1,inactive
19,O=c1cc[nH]c(=S)[nH]1,inactive
20,NC(N)=O,inactive

row,SMILES,outcome
1,Nc1ccn([C@H]2CC[C@@H](CO)O2)c(=O)n1,inactive
2,O=C1NC(=O)c2ccccc21,inactive
3,Cc1ccc(C)c(OCCCC(C)(C)C(=O)O)c1,inactive
4,CCCN(CCC)S(=O)(=O)c1ccc(C(=O)O)cc1,inactive
5,Cc1ccc(S(=O)(=O)NC(=O)NN2CCCCCC2)cc1,inactive
6,COc1c2occc2cc2ccc(=O)oc12,inactive
7,CC(=O)Nc1nnc(S(N)(=O)=O)s1,inactive
8,Cn1cc[nH]c1=S,inactive
9,O=C(C1CCCCC1)N1CC(=O)N2CCc3ccccc3C2C1 (stereo not given),inactive
10,OCCc1ccccc1,inactive
11,OC(Cn1cncn1)(Cn1cncn1)c1ccc(F)cc1F,inactive
12,O=C(O)/C=C\C(=O)O,inactive
13,Nc1ccc(C(=O)O)cc1,inactive
14,Nc1ccc(S(=O)(=O)c2ccc(N)cc2)cc1,inactive
15,Cc1cc(=O)n(-c2ccccc2)n1C,inactive
16,C[C@]12C=CC(=O)C=C1CC[C@@H]1[C@@H]2[C@@H](O)C[C@@]2(C)[C@H]1CC[C@]2(O)C(=O)CO,inactive
17,O=C(c1ccccc1)C(O)c1ccccc1 (stereo not given),inactive
18,Cc1ccc(O)cc1,inactive
19,CCCCCCCCCCCCCCCC(=O)O,inactive
20,O=C(O)c1cc(N=Nc2ccc(S(=O)(=O)Nc3ccccn3)cc2)ccc1O,inactive
